Compound activity: PubChem, National Center for Advancing Translational Sciences (NCATS)
RE007 growth inh: qHTS Assay for Inhibitors of the HIV-1 protein Vpr | S. pombe RE007 Vpr strain, BacTiter-Glo ATP luminescence, 24 h | Potency, µM (series often up to 92.2 µM), inactives show at the top dose activity change, negative = less growth, hits mostly inhibitors | actives 0.21% (n = 360,000) | AID 651644, 2012; active = well fitted falling curve with a large enough effect; inconclusive = small, poorly fitted or top-dose-only effect; inactive = no such curve, though single readings can be large or run the other way; note: nearly all actives have a fitted effect of over 50% in size
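Fission yeast RE007 carrying one integrated HIV-1 vpr copy, seeded at OD 0.01 in PMG+AL medium with 23 nL pinned compound. Grown 24 h at 30 degrees; viability read by BacTiter-Glo luminescence after 5 min.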
FMDV antiviral: High Throughput Screening for Foot and Mouth Disease Virus Antivirals. FMDV antiviral cell-based qHTS. Potency, µM (top dose mostly 57.9 µM), without a hit: at the top dose activity change, negative = inhibition, usual class: inhibitors. actives 1.2% (n = 410,000); calls by dose curve; tested in HEK293T cells; note: read-out not given here; nearly all actives have a fitted effect of over 45% in size
HCV inhibitor: qHTS Assay for Inhibitors of Hepatitis C Virus (HCV); AID 651820, 2012; Huh7.5.1 HCVcc-Cre infection, luciferase reporter, 44 h; actives 3.4% (n = 340,000); Potency, µM (series often up to 41.8 µM), inactives show top-dose activity change, negative = inhibition, hits mostly inhibitors
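A cell-based infection assay in which seeded cells (1,000 per well) receive test compound after 4 h, are inoculated with HCVcc-Cre at approximately 0.5 moi, and are incubated 44 h before luminescence detection.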
Marburg entry inh: qHTS for inhibitors of binding or entry into cells for Marburg Virus; actives 1.8% (n = 300,000); AID 540276, 2011; Potency, µM (top dose mostly 37.8 µM), inactives show at the top dose activity change, negative = inhibition, hits mostly inhibitors; Marburg virus pseudotyped entry inhibition, cell reporter; calls by dose curve; tested in HEK293 cells
Sm TGR block: qHTS Assay for the Inhibitors of Schistosoma Mansoni Peroxiredoxins. Schistosoma mansoni thioredoxin glutathione reductase (TGR), Q962Y6. purified TGR, DTNB reduction, TNB absorbance 405 nm. Potency, µM (top dose mostly 114 µM), for the others: top-dose activity change, negative = inhibition, hits mostly inhibitors. actives 3% (n = 360,000); note: nearly all actives have a fitted effect of over 60% in size
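Kinetic colorimetric format: TGR-catalysed, NADPH-driven DTNB reduction monitored via TNB absorbance. Enzyme dispensed at 20 nM; compound exposure 15 min at room temperature before reaction start.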
LASV entry inh: qHTS for Inhibitors of binding or entry into cells for Lassa Virus; Potency, µM (doses to about 37.9 µM), for inactives: at the highest dose activity change, negative = inhibition, most hits filed as inhibitors; Lassa virus pseudotype entry inhibition, cell reporter; actives 1.2% (n = 300,000); calls by dose curve; tested in HEK293 cells; note: nearly all actives have a fitted effect of over 50% in size
Starred values were filed as active, the others as inactive; u = inconclusive; x = not tested or not shown; [ ] = remark or other dose. Shown are actives, neighbours in structure and some others; about 7.2% of the full set was active somewhere. Unless noted, calls come from the whole dose curve; as a rule, active = well fitted curve in the direction sought with a large enough effect; inconclusive = small, poorly fitted or top-dose-only effect, or another doubt; inactive = no such curve, though single readings can be large; an effect the other way counts as inactive or inconclusive. % is set by controls: 0 for no effect and ±100 for the full control effect; potency is the fitted concentration of half-maximal effect.

SMILES	RE007 growth inh	FMDV antiviral	HCV inhibitor	Marburg entry inh	Sm TGR block	LASV entry inh
COCCCNC(=O)c1c(NC(=O)c2nc(S(C)(=O)=O)ncc2Cl)sc2c1CCCC2	x	-18%	x	14%[46.1 µM]	5.6µM*	20%[46.1 µM]
O=C(N/N=C/c1ccc(-c2ccc([N+](=O)[O-])cc2)o1)[C@H]1C[C@@H]1c1ccccc1	4%	15%	u	-23%[46.1 µM]	-8%	u
CCCN(CCC)[C@H]1CCc2ccc(O)cc2C1	x	x	x	-15%	x	x
C=CCCCCCCCCCCC/C=C/C(O)COC(C)=O (stereo unspecified)	x	-6%	x	x	x	x
Cc1nc2c(ccc3nc(NC(=O)Cc4ccccc4)sc32)s1	15%	58%	10µM*	u	0%	u
O=C(COc1ccc(Br)cc1Br)NC1CCCC1	9%	9%	u	x	0%	x
O=C(Nc1ccc(F)cc1F)NC1CCN(S(=O)(=O)c2ccc(F)cc2)CC1	1%	-20%	-18%	-23%[46.1 µM]	-1%	0%[46.1 µM]
COc1cc(OC)cc(C(=O)N[C@H](C(=O)N2CCc3ccccc32)C(C)C)c1	-4%	-10%	u	u	-17%	-18%
COC1=C(CC=C(C)C)C2=C(CCC(=O)O2)CC1	x	x	x	5%	x	x
Cc1cc(C)n2nc(CC#N)c(C#N)c2n1	-14%	13%	11%	23%[46.1 µM]	0%	-12%
O=C1CC(N2CCC(c3nc4ccccc4s3)CC2)C(=O)N1Cc1ccccc1 (stereo unspecified)	-3%[3.69 µM]	u	-29%	0%	u	-25%
O=C1c2ccncc2C(=O)N1CO	2%	-10%	1%	u	50µM*	14%
Cc1ccc(C)c(CN2C[C@H](Sc3ccccn3)C[C@H]2C(=O)Nc2ccc3sc(C)nc3c2)c1	x	-4%	x	x	x	x
Cc1cc(=O)n2c(C(=O)Nc3ccc(Br)cc3)c(C(=O)Nc3ccccc3)sc2n1	x	-1%	x	-2%[46.1 µM]	-9%	2%[46.1 µM]
O=C(/C(=C/c1cccnc1)n1ccnc1)c1ccc(Cl)cc1Cl	3%	u	-4%	x	6%	x
CCCSc1ncc(Cl)c(C(=O)Nc2sc3c(c2C(N)=O)CCCC3)n1	x	-8%	x	10%[46.1 µM]	2%	2%[46.1 µM]
CCOCCCN(Cc1ccco1)C(=O)c1cc2c(=O)[nH]c3ccc(C)cc3c2s1	-12%	-15%	u	u	40µM*	x
COc1ccccc1OCc1ccc(C(=O)NCc2ccco2)o1	-12%	6%	u	0%	40µM*	u
O=C(C1CCC(CNS(=O)(=O)c2ccccc2)CC1)N1CCCCC1 (stereo unspecified)	8%	-16%	-15%	-29%[46.1 µM]	-13%	u
CCOC(=O)c1ccc(NC(=O)c2cc3sccc3n2Cc2ccc(Cl)cc2)cc1	x	-24%	x	u	0%	0%[46.1 µM]
Cc1cc(/C=N\NC(=O)c2cccs2)c(C)n1-c1ccc2ncccc2c1	4%	-29%	u	u	-1%	10µM*
COC(=O)CN(C)C(=O)c1cccc(OC2CCN(S(=O)(=O)N(C)C)CC2)c1	-10%	19%	4%	15%[46.1 µM]	-3%	-6%[46.1 µM]
CCC(CC)C(=O)Nc1c(C(=O)N2CCN(c3ccccc3F)CC2)oc2ccccc12	x	18%	x	u	-9%	u
Oc1c(Br)cc(Br)cc1C=Nc1cccnc1	x	-18%	4%	x	u	x
O=C1CN(C(=O)COc2ccc(Cl)cc2)C(c2ccc(F)cc2)c2cc(Br)ccc2N1 (stereo unspecified)	x	-28%	x	u	-2%	u
SMILES	RE007 growth inh	FMDV antiviral	HCV inhibitor	Marburg entry inh	Sm TGR block	LASV entry inh
CCOc1ccc(CC(=O)C2C(=O)CC(C)(C)CC2=O)cc1OCC	-6%	-8%	6%	10%	13µM*	-3%
Clc1ccc(-c2ccc(/C=N/Nc3cc(N4CCOCC4)nc(N4CCOCC4)n3)o2)cc1	-13%	u	u	6.3µM*	0%	6%
COc1ccc2oc(C(=O)N3CCN(C(=O)c4ccco4)CC3)c(C)c2c1	-8%	-20%	-22%	0%	50µM*	-15%
CC(C)=CCCC(C)=CCN1C(=O)[C@@]2(CC(C)=C[C@@H](COCc3ccccc3)O2)c2ccccc21	x	x	x	6%[14.2 µM]	x	x
O=C(COc1ccccc1)NCCSCc1ccco1	-7%	23%	11%	-4%[46.1 µM]	25µM*	1%
O=C(NC1CCCC1)c1ccc2nc(-c3ccco3)c(-c3ccco3)nc2c1	-13%	0%	u	u	3.2µM*	-21%
Cc1noc(C)c1-c1ccc2ncnc(NCc3cccnc3)c2c1	x	18%	x	x	x	x
C/C(=N\Nc1cc(N2CCOCC2)nc(C)n1)c1ccc(F)cc1	-23%	-16%	u	2.8µM*	-7%	u
Clc1ccc(Sc2ccc(/C=N/n3cnnc3)o2)cc1	10%	-29%	5%	-3%	u	-5%
COc1cccc(CC2(CO)CCCN(Cc3ccc(-c4ccco4)cc3)C2)c1 (stereo unspecified)	1%	-13%	21%	u	18µM*	-10%
CN(C)c1ncc2nc(-c3cccs3)c(=O)n(C3CC3)c2n1	x	2%	x	x	x	x
CCOc1cccc2sc(Nc3nc4ccc(NC(C)=O)cc4s3)nc12	3%	0%	4.5µM*	10µM*	2%	u
COC(=O)/C=C/C(C)=C/C=C/C(C)=C/C=C/C=C(C)/C=C/C=C(C)/C=C/C(=O)O	x	-22%	x	x	x	x
Cc1cc(C)c(C)c(OCCOCCN2CCN(C)CC2)c1	3%	-15%	4µM*	u	3%	-27%
Cc1occc1C(=O)N/N=C/c1ccc(Cl)c([N+](=O)[O-])c1	-3%	38%	u	4µM*	8%	-5%
Fc1ccc(Nc2nc(-c3ccncc3)cs2)cc1	-14%	11%	u	-61%	-4%	12%
CCCOc1ccc(N2C(=O)CC(NCCc3ccc(S(N)(=O)=O)cc3)C2=O)cc1 (stereo unspecified)	u	1%	20%	-6%	45µM*	5%
O=C(NC(=S)NNC(=O)c1ccccc1O)c1cccs1	-5%	5%	8.9µM*	u	5%	u
COC(=O)c1ccc(NC(=O)CC2C(=O)N(c3ccccc3)C(=O)N2C2CCCC2)cc1 (stereo unspecified)	x	-3%	x	x	-9%	-2%[46.1 µM]
Cc1cc(Cl)ccc1NC(=O)C1CCCN1C(=O)c1cccs1 (stereo unspecified)	3%	-11%	4%	-2%	0%	-11%
